# Data published in PubChem BioAssay (NCATS).
# Where “and” joins values, the source holds several entries; their conditions need not be identical. Equal values may be shown once. Inconclusive results are not listed. Unmarked numbers belong to inactive results. Calls come from the whole dose curve; as a rule, active = well fitted cell-killing curve with a large enough effect; inconclusive = small, poorly fitted or top-dose-only effect, or effect the other way; inactive = flat fitted curve, though single readings scatter.
# Assay: qHTS assay for cell viability of HEK293 cells (AID 743288); note: nearly all actives have a fitted effect of over 50% in size
# Conditions: ATP luminescence (CellTiter-Glo), 18 h, active compounds read low
# Method in brief: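 Environmental chemicals tested in qHTS format against parental HEK293 cells; 18 h treatment, 37 C; read-out ATP luminescence (CellTiter-Glo), 30 min RT development.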
# % is set by controls: 0 for no effect and ±100 for the full control effect.
row,SMILES,max response
1,CC(C#N)CCC#N (centres undefined),-7.04%
2,Nc1cc(Cl)ccc1Cl,7.64%
3,Nc1cccc(Cl)c1,-8.5%
4,ClCc1ccccc1,-10.4%
5,CCC/C=N/O,1.47%
6,COc1c(C(C)(C)C)cc([N+](=O)[O-])c(C)c1[N+](=O)[O-],-7.25%
7,O=S(=O)(Cl)c1ccccc1,1.81% and -4.13%
8,C=CCOCC1CO1 (centres undefined),-5.74%
9,c1ccoc1,0.0286%
10,Clc1ccccc1,10.9%
11,ClC(Cl)(Cl)C(Cl)(Cl)Cl,3.22%
12,CCOC(=O)C1OC1(C)c1ccccc1 (centres undefined),7.29%
13,C/C=C/CC#N,-10.8%
14,ClC(Cl)C(Cl)Cl,-11.3%
15,C=CCCl,2.61%
16,Oc1c(Cl)cccc1Cl,-3.49%
17,Brc1cccc(-c2ccccc2)c1,8.7%
18,C=CCO,9.9%
19,OCCCCO,-3.14%
20,Nn1cnnc1,-1.3%

row,SMILES,max response
1,BrCCc1ccccc1,-1.44%
2,Cc1ccccc1[N+](=O)[O-],6.42%
3,CCCCOC(=O)c1ccccc1N,-7.97%
4,Clc1cc(Cl)c(Cl)c(Cl)c1,-14.6%
5,Cc1ccc(N)c(C)c1,1.36%
6,C1CC2OC2CC1C1CO1 (centres undefined),-9.23% and -6.84%
7,CN(C)C(=O)Cl,4.48%
8,CC(=O)NNc1ccccc1,2.18%
9,Cc1ccc(N=C=O)cc1N=C=O,-9.26% and -8.71%
10,O=C(Cl)OCc1ccccc1,-3.33%
11,C=CC(=O)OC,4.03%
12,CCN(CC)N=O,1.5%
13,OCC(Cl)CCl (centres undefined),-6.78%
14,CC(C)CON=O,-12.6%
15,CC[N+](=O)[O-],0.073%
16,CC(C)(Cl)[N+](=O)[O-],8.03%
17,C[N+](=O)[O-],4.12%
18,CC(C)OC(=O)Cc1ccccc1,-4.3%
19,ClCC(Br)CBr (centres undefined),-7.97%
